Legend:
Test in all cases: fraction of 1-bp insertions among edited reads; higher = more 1-bp insertion outcomes
Details in all cases: mESC; 2uM; 72 h treatment, harvest day 5
[1] = compound: CCn1c(=O)c(-c2ccc(Cl)cc2Cl)cc2cnc(Nc3ccc(N4CCNCC4)c(F)c3)nc21
[2] = compound: CNc1ccc([N+](=O)[O-])c(Nc2ccc3[nH]ncc3c2)n1
Rifapentine = compound: CO[C@H]1/C=C/O[C@@]2(C)Oc3c(C)c(O)c4c(O)c(c(/C=N/N5CCN(C6CCCC6)CC5)c(O)c4c3C2=O)NC(=O)/C(C)=C\C=C\[C@H](C)[C@H](O)[C@@H](C)[C@@H](O)[C@@H](C)[C@H](OC(C)=O)[C@@H]1C [Rifapentine]
[3] = compound: COc1ccccc1-c1cc(Nc2cccc(CS(N)(=O)=O)c2)ncn1
[4] = compound: C[C@@H]1CN(CC(=O)Nc2ccc3c(c2)Cc2cccc(-c4cc(=O)cc(N5CCOCC5)o4)c2S3)C[C@H](C)O1
[5] = compound: Cc1cc(C)nc(SCC(=O)Nc2ncc(Cc3cccc4ccccc34)s2)n1
[6] = compound: Cc1ccc(C(=O)NCCCCCC(=O)Nc2ccccc2N)cc1
[7] = compound: Cc1cccc(CC(=O)N2CCc3c2ccc(-c2cn(C)c4ncnc(N)c24)c3F)n1
[8] = compound: NC(=O)c1ccc2nc(-c3ccc(Oc4ccc(Cl)cc4)cc3)[nH]c2c1 [Chk 2 inhibitor II (BML-277)]
Tucidinostat (Chidamide) = compound: Nc1cc(F)ccc1NC(=O)c1ccc(CNC(=O)/C=C/c2cccnc2)cc1 [Tucidinostat (Chidamide)]
Pemetrexed = compound: Nc1nc2[nH]cc(CCc3ccc(C(=O)N[C@@H](CCC(=O)O)C(=O)O)cc3)c2c(=O)[nH]1 [Pemetrexed]
[9] = compound: Nc1ncnc2c1c(-c1cnc3[nH]ccc3c1)nn2C1CCCC1
[10] = compound: O=C(c1cccc(Cl)c1F)N1CCN(Cc2cccc(Nc3nccs3)n2)CC1
Kenpaullone = compound: O=C1Cc2c([nH]c3ccc(Br)cc23)-c2ccccc2N1 [Kenpaullone]
Genistein = compound: O=c1c(-c2ccc(O)cc2)coc2cc(O)cc(O)c12 [Genistein]
[11] = compound: O=c1cc(N2CCOCC2)oc2c(-c3ccc4c(c3)OCCO4)csc12
Mercaptopurine (6-MP) = compound: S=c1[nH]cnc2nc[nH]c12 [Mercaptopurine (6-MP)]
[12] = compound: S=c1nc[nH]c2nc[nH]c12 [6-Mercaptopurine (6-MP) Monohydrate]

Target	fraction of 1-bp insertions among edited reads [1]	fraction of 1-bp insertions among edited reads [2]	fraction of 1-bp insertions among edited reads (Rifapentine)	fraction of 1-bp insertions among edited reads [3]	fraction of 1-bp insertions among edited reads [4]	fraction of 1-bp insertions among edited reads [5]	fraction of 1-bp insertions among edited reads [6]	fraction of 1-bp insertions among edited reads [7]	fraction of 1-bp insertions among edited reads [8]	fraction of 1-bp insertions among edited reads (Tucidinostat (Chidamide))	fraction of 1-bp insertions among edited reads (Pemetrexed)	fraction of 1-bp insertions among edited reads [9]	fraction of 1-bp insertions among edited reads [10]	fraction of 1-bp insertions among edited reads (Kenpaullone)	fraction of 1-bp insertions among edited reads (Genistein)	fraction of 1-bp insertions among edited reads [11]	fraction of 1-bp insertions among edited reads (Mercaptopurine (6-MP))	fraction of 1-bp insertions among edited reads [12]
43.0 (DMSO control at this site: 1-bp insertion 0.134, MH deletion 0.714, edited 0.104) AGTTTAACTTACTCCGGCCAAAAAAGAACTGCACCTCTGGAGCGGGTTAGTGGTGGTGGTA	0.0588	0.0932	0.0993	0.101	0.118	0.0918	0.0831	0.0629	0.1	0.0828	0.101	0.0907	0.0417	0.058	0.0866	0.0822	0.0946	0.122
42.0 (DMSO control at this site: 1-bp insertion 0.145, MH deletion 0.655, edited 0.132) GGGCTAAACCTATGAGCACAGTAGAACTAAGGGTGGGTGGTGTAGCTAAAGAACTTGACCA	0.133	0.175	0.139	0.162	0.436	0.149	0.138	0.158	0.15	0.203	0.118	0.246	0.201	0.21	0.144	0.141	0.181	0.198
35.0 (DMSO control at this site: 1-bp insertion 0.01, MH deletion 0.72, edited 0.098) CCACTTTTAGAGAGGGTGAAAATCATCAGTTATCATCAGGGCAACAAATTGCTTTCTCCTA	0.0264	0.00485	0.0103	0.0267	0.125	0.0279	0.0384	0.0134	0.0163	0.0535	0.0156	0.0183	0.0381	0.0204	0.00956	0.0278	0.0333	0.0402
22.0 (DMSO control at this site: 1-bp insertion 0.573, MH deletion 0.229, edited 0.045) CTGATGGTTGAAGGATTTAGCCGGGGTCCTAGACGCCGGGGTCCTAGACGAAAGGGCCACG	0.614	0.667	0.644	0.619	0.778	0.573	0.653	0.725	0.508	0.53	0.447		0.671	0.604	0.595	0.623	0.587	0.601
29.0 (DMSO control at this site: 1-bp insertion 0.084, MH deletion 0.745, edited 0.133) TTGATGAACTTCCTCTTCTTCTCATGTCTCCGGTCTCCGGTAGGCCACGTGCATGGCCACT	0.0597	0.0921	0.0712	0.106	0.339	0.0918	0.0975	0.111	0.0639	0.122	0.0781	0.112	0.119	0.11	0.072	0.0694	0.105	0.115
46.0 TTAAGAGCAATGTTCACGCAACTTGAAATTATATCTGTGGTCTTCAAATTGTCTTTTGTCA		0.243	0.165				0.222			0.178	0.309	0.0621			0.25			0.17
41.0 (DMSO control at this site: 1-bp insertion 0.022, MH deletion 0.754, edited 0.115) AAAGAGACAGCAGGTATGAATCCATCTTCCTGACCCTTGGGACCAGCCGGGGCAGTGAAGC	0.0239	0.0181	0.018	0.0187	0.0495	0.0288	0.0318	0.0382	0.0265	0.0195	0.0232	0.0155	0.0392	0.0338	0.0158	0.0195	0.0292	0.0487
7.0 (DMSO control at this site: 1-bp insertion 0.128, MH deletion 0.374, edited 0.098) TACTCAACCGAGACCTACGCGAACCGAAATCGTATGCCGGTGCGCAAGCAGGGCTGGCGTC	0.111	0.166	0.135	0.154	0.226	0.137	0.144	0.141	0.131	0.174	0.0646	0.128	0.15	0.156	0.12	0.16	0.145	0.197
3.0 (DMSO control at this site: 1-bp insertion 0.109, MH deletion 0.149, edited 0.09) TGCTAGCGCCCCCACAAAGCGGACCAGCCAGCACTATAGGGAATAAGGCCAACTTGCACCC	0.126	0.124	0.133	0.13	0.244	0.144	0.112	0.15	0.121	0.123	0.184	0.227	0.152	0.104	0.116	0.13	0.15	0.0992
15.0 GCGCCTCCAATGACCCAGTGGGATCCTACTCCATAATGGGATCCTGGGGATTCCTCGCTCC			0.167			0.185	0.19			0.158					0.0821			0.0929
47.0 (DMSO control at this site: 1-bp insertion 0.095, MH deletion 0.585, edited 0.118) GAGTGGTCCCGAGCCAGGAACTGTGTGTGTTGCAGGGGGGCAGTAACTCCCCAACTCCCTC	0.0775	0.106	0.102	0.0993	0.269	0.0938	0.12	0.0914	0.0791	0.14	0.0508	0.158	0.144	0.101	0.0861	0.108	0.101	0.142
23.0 AGAACAAAGCGCTCATATAACGATATGGGGGGTTATGGGGGGTTGAATTGCTTCAGCACGA		0.00131											0.008					
20.0 (DMSO control at this site: 1-bp insertion 0.349, MH deletion 0.138, edited 0.084) TACAGGTGTAGACTGGTTACGTGGCTGCGGAATTGACTGGTTACGTGGCTGCGGAATTTTG	0.317	0.438	0.293	0.345	0.47	0.3	0.315	0.355	0.233	0.348	0.22	0.456	0.453	0.429	0.278	0.203	0.376	0.22
32.0 (DMSO control at this site: 1-bp insertion 0.03, MH deletion 0.85, edited 0.898) AGAAGTCCAGGATCAGGGGGACTGGGGTCGGGAGGGTGGGGCAGGAAGGAAGCCAGAATCA	0.0112	0.0188	0.0121	0.012	0.0185	0.018	0.0164	0.0245	0.0134	0.0163	0.0205	0.0205	0.0247	0.0214	0.0197	0.0144	0.0169	0.0198
45.0 (DMSO control at this site: 1-bp insertion 0.017, MH deletion 0.666, edited 0.101) TTACACAGCATGAACTGCTAGGTGATGATGTCAGATTCGGTTTTACTAACTTCTCCAAAAA	0.0237	0.0246	0.0255	0.037	0.0735	0.0352	0.0235	0.0353	0.0266	0.0198	0.0325	0.0301	0.0412	0.0351	0.0293	0.0264	0.0287	0.0267
0.0 (DMSO control at this site: 1-bp insertion 0.463, MH deletion 0.339, edited 0.14) AGGATTACCGAGACCTACGCGAACCGAAATCGCTGTCCGGTGCGCAAGCAGGGCTGGCGTC	0.394	0.535	0.468	0.559	0.793	0.523	0.498	0.526	0.495	0.534	0.375	0.623	0.624	0.604	0.453	0.395	0.543	0.518
18.0 (DMSO control at this site: 1-bp insertion 0.114, MH deletion 0.789, edited 0.094) GCGCAAGTGCATAAGTTTTTCTTAAGGCGTGCCTTTAAGGCGTGCCTTTGTCGGTCCTGGA	0.0919	0.103	0.103	0.109	0.18	0.105	0.113	0.128	0.0891	0.0964	0.0804	0.12	0.114	0.134	0.0973	0.0588	0.137	0.13
27.0 CCAGAATTAGAACATATCATCTGGACCCTTTTCCATCTGGACCCTTTTCCAGCACACCCTG		0.13	0.109	0.108		0.124	0.149			0.137		0.169		0.146	0.183	0.158	0.141	0.187
34.0 (DMSO control at this site: 1-bp insertion 0.184, MH deletion 0.385, edited 0.103) ATTATAGGACCCTGAGGGAGCAGAGATGTGGGAATGGGGGCCGAGCCAATTGTGATGTAAG	0.153	0.199	0.159	0.169	0.361	0.165	0.208	0.197	0.148	0.184	0.121	0.233	0.211	0.154	0.11	0.176	0.213	0.2
